# A selection: hits, their analogues and other compounds. The true share with any hit is near 21%.
# Pf growth 96h: Primary qHTS for delayed death inhibitors of the malarial parasite plastid, 96 hour incubation | P. falciparum luciferase reporter growth, 96 h | Potency, µM (series often up to 28.7 µM), without a hit: top-dose activity change, negative = inhibition, actives largely listed as inhibitors | 320,000 compounds, 6.9% hits | AID 504834, 2011; active means well fitted inhibition curve with a large enough effect; inconclusive means small, poorly fitted or top-dose-only effect, or another doubt; inactive means no such curve, though single readings can be large or run the other way; further: potency means the concentration at half of the fitted maximal effect; on the % scale 0 is the no-effect control and ±100 the full control effect
#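 Readout is luminescence from an integrated firefly luciferase in P. falciparum. Red cells, 2% hematocrit and 0.05% parasitemia final, were cultured with compound through two parasite generations (96 hours) at 37 C, 5% CO2.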
# SARS PLP yeast: qHTS of Yeast-based Assay for SARS-CoV PLP; 330,000 compounds, 0.19% hits; S. cerevisiae expressing SARS-CoV PLpro, growth rescue; AID 485353, 2010; Potency, µM (doses to about 32.9 µM), for the others: at the highest dose activity, positive = growth rescue, most hits filed as activators; further: potency means the concentration at half of the fitted maximal effect; 0% is about no effect; nearly all actives have a fitted effect of over 55% in size
# Shiga inhibitor: A qHTS for Small Molecule Inhibitors of Shiga Toxin | inhibition, % at 38.7 µM | Vero cells, Shiga toxin protein synthesis inhibition reporter | AID 2315, 2010 | 290,000 compounds, 9.2% hits; in the data active means inhibition mostly above about 28%, no sharp cut-off; inactive means mostly below about 43%; further: 0% is about no effect
# Pf growth 48h: Primary qHTS for delayed death inhibitors of the malarial parasite plastid, 48 hour incubation; P. falciparum luciferase growth in erythrocytes, 48 h; Potency, µM (doses to about 28.7 µM), without a hit: at the highest dose activity change, negative = inhibition, usual class: inhibitors; 310,000 compounds, 5.9% hits; AID 504832, 2011; active means well fitted inhibition curve with a large enough effect; inconclusive means small, poorly fitted or top-dose-only effect, or another doubt; inactive means no such curve, though single readings can be large or run the other way; further: potency means the concentration at half of the fitted maximal effect; on the % scale 0 is the no-effect control and ±100 the full control effect
#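 Firefly luciferase activity from engineered P. falciparum reports growth; inhibitors lower the luminescent signal. Cultures contained 2% hematocrit erythrocytes at 0.1% final parasitemia.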
# NS1 function inh: qHTS Assay for Inhibitors of Influenza NS1 Protein Function. Potency, µM (doses to about 46.1 µM), inactives show top-dose activity, positive = more growth. 270,000 compounds, 0.4% hits; further: potency means the concentration at half of the fitted maximal effect; actives are rising curves; nearly all actives have a fitted effect of over 50% in size
#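 A cell-based growth assay was used: compounds that relieve NS1-induced slow growth of budding yeast raise OD600. Assay medium was yeast nitrogen base with ammonium sulphate and -URA supplement, pH 6.0, with 2% galactose.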
# CHX counter: Cycloheximide Counterscreen for Small Molecule Inhibitors of Shiga Toxin | 300,000 compounds, 12% hits | cell reporter, cycloheximide protein synthesis inhibition counterscreen | max response, %; in the data active means max response mostly above about 13%, no sharp cut-off; inactive means mostly below about 14%; further: read at 38.3 µM for the half of the compounds with a filed dose; 0% is about no effect
# Active calls of the source: *; ? = inconclusive; nt = not tested or not shown; [ ] = remark or other dose. Unless noted, the call rests on the fitted dose curve.
SMILES,Pf growth 96h,SARS PLP yeast,Shiga inhibitor,Pf growth 48h,NS1 function inh,CHX counter
C/C(=N/OCO/N=C(\C)c1ccccc1F)c1ccccc1F,1.7µM*,-11%,12,-5%,0%,-2
CCCCC1(Cc2ccc([N+](=O)[O-])cc2)C(=O)N(c2ccccc2)N(c2ccccc2)C1=O,?,-41%,21,4.1µM*,22%,-2
CC(=O)Nc1ccc(C(=O)N/C(=C/c2ccccc2)C(=O)NCc2ccco2)cc1,1%,4%,6,22%,-3%,-5
O=C(NC(=S)Nc1ccc2c(c1)OCCO2)c1ccccc1,15%,-21%,73*,-10%,-38%,55*
CCOC(=O)N1CCN(C(=O)c2ccccc2NC(=O)c2ccc(F)cc2)CC1,-9%,16%,5,9%,-8%,-1
O=C(CC1S/C(=N/N=C/c2c[nH]c3ccc(OCc4ccccc4)cc23)NC1=O)Nc1ccccc1 (stereo unspecified),12µM*,-18%,-8,18%,3%,-5
Cc1ccc(/C=N/N=C2/NC(=O)C(CC(=O)N3CCOCC3)S2)cc1 (stereo unspecified),-34%,0%,16,-6%,4%,-1
COc1ccc(CC(=O)N/N=C(\C)CC(=O)Nc2ccc(N(C)C)cc2)cc1OC,21%,-2%,-5,?,2%,-3
O=C1C(c2cc(=O)c3ccccc3[nH]2)=C(O)c2ccccc21,-22%,-16%,137*,-9%,11%,42*
C/C(=N\NC(=O)NC1CCCCC1)c1ccco1,28%,0%,23,-11%,nt,12*
COCCn1c(SCCOc2ccccc2)nc2ccccc2c1=O,15%,-5%,3,?,7%,11
C=CCNC(=S)/N=c1/ccccn1C,?,-4%,-7,4%,0%,1
O=C(CC(c1ccccc1)c1ccccc1)Nc1ccc2c(c1)OCCO2,59%,-9%,49,?,-15%,16
Cc1cccc(C(=O)Nc2ccc(C(=O)N3CCCCC3C)cc2)c1 (stereo unspecified),-15%,0%,30,?,-35%,24*
CC1(C)Cc2c(sc3nc(SCC(=O)O)nc(N)c23)CO1,38%,?,24,13%,-2%,-4
Cc1cc(NC(=O)C(C)SCC(=O)OCC(=O)N(C)c2ccccc2)no1 (stereo unspecified),?,2%,nt,-3%,nt,nt
O=C(c1ccccc1)c1cc([N+](=O)[O-])ccc1N1CCOCC1,?,2%,-8,-15%,-4%,-5
Cc1cc(C)c(NC(=O)C2CCN(c3cnccn3)CC2)c(C)c1,13µM*,-20%,14,6%,-1%,-4
O=C(O)c1ccc(-c2nc(-c3ccccc3Cl)cs2)cc1,78%,-2%,143*,57%,-8%,29*
CCN(Cc1ccncc1)S(=O)(=O)c1ccc(C(C)=O)cc1,?,-5%,-4,?,0%,-1
CC1(C)CC(=O)c2c(nc(SCC(=O)Nc3nsc(-c4ccccc4)n3)c(C#N)c2-c2ccccc2)C1,15µM*,3%,15,?,?,2
CCN(Cc1cc(OC)c(OC)c(OC)c1)C(=S)Nc1cccc(SC)c1,10µM*,1%,10,?,-9%,-2
CCOC(=O)C1=C(C)NC(C)=C(C(=O)OCC)C1C(=O)OCC(=O)N(C)C,0%,2%,-6,56%,-6%,1
COC(=O)c1ccccc1NC(=O)c1ccc(F)cc1F,nt,nt,-7,nt,nt,10
CC(=O)c1c(CSc2ccccc2)oc2ccc(O)c(CN(C)C)c12,2%,0%,-10,?,-5%,-5
SMILES,Pf growth 96h,SARS PLP yeast,Shiga inhibitor,Pf growth 48h,NS1 function inh,CHX counter
Cc1noc(C)c1NC(=O)N(C)C[C@@H]1Oc2ccc(NC(=O)Cc3cn(C)c4ccccc34)cc2CC(=O)N([C@H](C)CO)C[C@@H]1C,nt,14%,nt,nt,nt,nt
O=C1CCc2cc(S(=O)(=O)NCCC(=O)N3CCN(c4cccc(Cl)c4)CC3)ccc2N1,10µM*,-4%,2,?,-6%,0
Cc1ccc2c(c1)nnn2C1CCN(CC(=O)NNC(=O)c2ccco2)CC1,27%,1%,-9,0%,1%,2
O=C(Cc1cccs1)NCc1ccccc1,?,11%,26,57%,0%,10
Cc1ccc(OCCNC(=O)c2cc(C(=O)NCCOc3ccc(C)cc3)cc([N+](=O)[O-])c2)cc1,1.2µM*,0%,-15,12µM*,?,-1
Cc1c(C(=O)Cc2ccccc2)n(C)c2ccccc12,2%,-6%,27,-13%,nt,25*
CC(=O)c1ccc(S(=O)(=O)Nc2ccc(-n3c(C)nc4ccccc4c3=O)cc2)cc1,-1%,5%,nt,5%,nt,nt
CCOC(=O)[C@H]1[C@H]2COc3cc(OC)ccc3[C@@H]2N2C(=O)CN(Cc3ccc(OC)cc3)C(=O)[C@@]12C,?,-5%,nt,12µM*,nt,nt
CC1=CN2C(=N)/C(=C/c3ccc([N+](=O)[O-])o3)C(=O)N=C2S1,-27%,-95%,18,14%,-23%,13
COc1ccc(C(=O)CN2C(=O)c3ccccc3C2=O)cc1,109%,1%,58*,110%,1%,30*
O=C(NNC(=O)c1ccccc1F)c1ccc2nc[nH]c2c1,79%,3%,68,52%,1%,22*
CCc1ccccc1NC(=O)CNC(=O)c1cccc(S(=O)(=O)N2CCN(Cc3ccccc3)CC2)c1,-19%,0%,nt,?,nt,nt
Cc1ccc(/C=C2/SC(=S)N(CCC(=O)N3CCOCC3)C2=O)cc1,6%,1%,23,?,-17%,16*
Cc1cccc(NC(=O)c2cc(S(=O)(=O)NCc3ccco3)ccc2F)c1C,2%,9%,63*,-14%,-4%,47*
CCCNC(=O)CCC(=O)Nc1ncc(-c2ccc(C)cc2)n1C,8%,1%,33*,45%,-15%,25*
Cc1ccc(S(=O)(=O)N(C)c2ccccc2C(=O)Nc2ccc3c(c2)OCCO3)cc1,9%,0%,10,1%,-35%,-1
CC(=O)Nc1cccc(NC(=O)c2cc(Cl)ccc2Cl)c1,?,2%,-9,0%,nt,-12
COC(=O)C1=C(N)OC2=C(C(=O)CCC2)C1c1ccc2c(c1)OCO2 (stereo unspecified),-15%,9%,-8,20%,-6%,-2
CCN(CC)C(=O)c1ccc(COc2ccc(Cl)c(C)c2)o1,?,-4%,nt,12%,-49%,30*
COc1cccc(C2CCCN2Cc2nc(-c3cnccn3)no2)c1 (stereo unspecified),14%,0%,-10,13µM*,-2%,-4

# Assay outcomes deposited in PubChem BioAssay by National Center for Advancing Translational Sciences (NCATS).
